Results reported in PubChem BioAssay AID588511 (Johns Hopkins Ion Channel Center, 2011).
Among all 310,000 compounds or so, about 3,600 (1.2%) were called active.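 The calls were made as follows: active = ratio plate-corrected score three or more library SD toward inhibition, starting fluorescence score within five deviations; inactive = the rest.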 What follows is part of a selection rich in actives, with near analogues and random picks from the rest.

These compounds were tested against Anoctamin-1 (Mus musculus) (UniProt Q8BHY3) (assay: blockers of mouse ANO1 Ca-activated Cl channel – cell-based, HTS, primary screen (AID 588511;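 as to normalized B-score (activity score, 25-100; higher = stronger inhibition): score derived from kinetic fluorescence span divided by baseline fluorescence per well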)). Settings: HEK293 TMEM16A/YFP iodide influx fluorescence, ionomycin; at 10 µM.
Chain of Anoctamin-1 (Mus musculus) (Q8BHY3 whole entry, looked up): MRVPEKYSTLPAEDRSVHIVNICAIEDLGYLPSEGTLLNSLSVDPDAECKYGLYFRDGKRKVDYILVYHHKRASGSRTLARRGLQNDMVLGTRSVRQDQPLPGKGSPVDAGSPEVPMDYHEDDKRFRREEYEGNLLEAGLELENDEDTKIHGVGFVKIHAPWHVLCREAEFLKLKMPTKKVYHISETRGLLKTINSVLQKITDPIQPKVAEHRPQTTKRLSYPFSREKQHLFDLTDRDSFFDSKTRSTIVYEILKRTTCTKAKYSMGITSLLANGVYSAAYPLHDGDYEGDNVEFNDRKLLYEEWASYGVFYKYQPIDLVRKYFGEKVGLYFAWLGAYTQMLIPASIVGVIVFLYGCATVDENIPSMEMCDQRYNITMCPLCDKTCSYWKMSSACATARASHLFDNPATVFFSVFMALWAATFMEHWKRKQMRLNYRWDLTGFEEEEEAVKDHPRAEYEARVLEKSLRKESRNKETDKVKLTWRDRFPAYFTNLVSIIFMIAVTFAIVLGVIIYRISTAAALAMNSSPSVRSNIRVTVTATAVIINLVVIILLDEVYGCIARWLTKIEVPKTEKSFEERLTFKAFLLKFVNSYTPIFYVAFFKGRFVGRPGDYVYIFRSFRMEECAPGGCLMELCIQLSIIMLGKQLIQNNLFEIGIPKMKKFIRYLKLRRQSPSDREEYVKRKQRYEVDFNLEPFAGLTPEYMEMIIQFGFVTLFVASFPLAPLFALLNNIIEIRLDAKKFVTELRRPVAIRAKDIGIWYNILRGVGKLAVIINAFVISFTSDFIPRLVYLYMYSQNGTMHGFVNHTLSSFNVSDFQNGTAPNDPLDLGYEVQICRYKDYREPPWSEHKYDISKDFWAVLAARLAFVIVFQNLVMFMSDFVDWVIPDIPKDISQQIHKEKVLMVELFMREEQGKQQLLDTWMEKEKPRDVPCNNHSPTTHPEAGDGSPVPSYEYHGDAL

Compound	normalized B-score (activity score, 25-100; higher = stronger inhibition)
CCCCCC(O)c1cccc(OCc2ccc3ccccc3n2)c1 (stereo unspecified)	100 (active)
O=C(NCCc1ccc2c(c1)OCCO2)c1cc2ccccc2o1	100 (active)
CCOC(=O)NC(=O)/C(C#N)=C\c1ccccc1	inactive
CCOC(=O)Cc1c(C)nc2c(C#N)c(C)nn2c1C	inactive
COc1ccc(CCNC(=S)N2CCN(S(=O)(=O)c3ccc(Cl)cc3)CC2)cc1	inactive
Cc1ccc(/C=C2/SC(=S)N(CCC(=O)NCCCN3CCOCC3)C2=O)cc1	inactive
COc1ccc(CN2CCNC(=O)C2CC(=O)N(C)Cc2ccccn2)cc1OC (stereo unspecified)	inactive
Cc1nc2ccccc2cc1OCc1ccc(F)cc1	25 (active)
O=C(Nc1ccccc1N1CCN(C(=O)c2ccccc2)CC1)c1ccco1	inactive
Cc1nn(CC(=O)Nc2ccc(F)cc2)c(=O)c2ccccc12	inactive
Cn1ccnc1-c1nnn(-c2ccc(F)cc2)n1	inactive
COc1ccccc1S(=O)(=O)c1c(C)cc(C)[nH]c1=O	inactive
COc1ccc(Cl)cc1NC(=O)CN(C)C(=O)c1cc2ccccc2cc1OC	inactive
Cc1ccc(-n2c(SCC(=O)NCCC3=CCCCC3)nc3n[nH]c(C)c3c2=N)cc1Cl	inactive
Cc1ccc(/C=N/NC(=O)C(NC(=O)c2ccccc2)c2n[nH]c(=O)c3ccccc23)cc1 (stereo unspecified)	inactive
CNC(=O)c1[nH]cnc1C(=O)N[C@@H](CC(C)C)C(=O)OC(C)(C)C	inactive
O=S(=O)(c1ccccc1)N1CCc2ccccc21	inactive
O=C(CSc1nnc2c(n1)[nH]c1ccccc12)NC1CCCCC1	inactive
COc1ccc(S(=O)(=O)NCCCc2ccccc2)cc1	inactive
O=C(Cc1cccs1)NCc1cccc(C(F)(F)F)c1	inactive
O=c1c(-c2cccc(Cl)c2)c[nH]n1-c1ccccc1	inactive
CCCc1cc(=S)n2c([nH]c3ccccc32)c1C#N	25 (active)

Compound	normalized B-score (activity score, 25-100; higher = stronger inhibition)
Cc1cccc(C(=O)Nc2ccc(Oc3cnccn3)cc2)c1	inactive
N#Cc1nc(N)nc(N(c2ccccc2)c2ccccc2)n1	100 (active)
CC(=O)N1CCCc2cc(S(=O)(=O)N3CCCC(C(=O)NCc4ccc(Cl)cc4)C3)ccc21 (stereo unspecified)	inactive
CCSc1nnc(-c2cc3c(s2)-c2ccccc2CC3)o1	inactive
CCOC(=O)C1CCN(c2ncnc3c2oc2ccc(Br)cc23)CC1	100 (active)
O=C(CSc1nnnn1-c1ccc(O)cc1)c1ccc(F)cc1	inactive
CCN(CC)CC(=O)c1c[nH]c2ccc(OC)cc12	inactive
CC(c1ccccn1)N(CCN(C)C)C(=S)Nc1ccccc1F (stereo unspecified)	inactive
O=C(COC(=O)CNS(=O)(=O)c1ccccc1)NC12CC3CC(CC(C3)C1)C2	inactive
Cc1ccc(SCC(=O)c2cc(C)c(OC(=S)N(C)C)c(C)c2)cc1	100 (active)
O=C(CNCCC1=CCCCC1)Nc1ccccc1N1CCCCCC1	25 (active)
Cc1cc(C)cc(NS(=O)(=O)c2ccc(Oc3ncc(C(F)(F)F)cc3Cl)cc2)c1	25 (active)
CCCc1cc(C(=O)N2CCCC(CO)(CCCc3ccccc3)C2)n(C)n1 (stereo unspecified)	inactive
CC(=O)NCCC(=O)Nc1nc(-c2ccc3c(c2)OCCO3)cs1	inactive
O=C(NCc1ccc(F)cc1)C(c1ccccc1)N(C(=O)c1csnn1)C1CC1 (stereo unspecified)	inactive
Cc1ccc(F)cc1NC(=O)Cc1nn(C)c(=O)c2ccccc12	100 (active)
CCn1c(=O)c(=O)n(CC)c2cc(S(=O)(=O)N3CCc4ccccc43)ccc21	inactive
Cc1ccc2c(c1)N(CC(=O)NCCCN1CCCCC1)C(=O)c1cccnc1O2	inactive
CCc1cc2c(N3CCN(c4nnc(CC)s4)CC3)ncnc2s1	100 (active)
Cc1noc(C)c1COC(=O)COc1ccc(-c2ccccc2)cc1	inactive
Cc1ccc2cc(C)c(N3CCN(c4ccc(F)cc4)CC3)nc2c1	inactive
Cn1c2c(c(=O)n(C)c1=O)C(c1cccc([N+](=O)[O-])c1)Nc1ccccc1O2 (stereo unspecified)	inactive

Compound	normalized B-score (activity score, 25-100; higher = stronger inhibition)
O=C(NCCS(=O)(=O)c1ccc(Br)cc1)c1ccccc1Cl	inactive
COc1ccc(-c2nn(C)c(=O)c3ccccc23)cc1NC(=O)COc1ccccc1	inactive
Cc1cn(C2OC[C@@H](O)[C@@H]2CO)c(=O)[nH]c1=O (stereo partly specified)	inactive
O=C(CC1SCCNC1=O)Nc1ccc(Cl)c(Cl)c1 (stereo unspecified)	inactive
Cc1cccc(-c2c(NC(=O)c3ccco3)oc3ccc(Cl)cc3c2=O)c1	inactive
Cc1cc2c(cc1S(=O)(=O)CCC(=O)NCc1ccccc1)OCC(=O)N2	inactive
CCCCCCOc1ccc(OC(=O)c2cccnc2)cc1	inactive
CCCCCCOC(=O)NCC(O)c1ccccc1 (stereo unspecified)	inactive
C=CCn1c2ccccc2c2nnc(SCc3[nH]c(=O)[nH]c3C(=O)CCCCC(=O)OCC)nc21	inactive
O=C(NCCc1ccccc1)c1ccc2c(c1)N(Cc1ccccc1)CCS2	inactive
C=C(C)c1cccc(C(C)(C)NC(=O)N2CCN(c3ncccn3)CC2)c1	inactive
NC(=O)c1oc2ccccc2c1NC(=O)Cc1ccccc1	inactive
O=C(OC1CCOC1=O)c1cccc(S(=O)(=O)Nc2ccc(F)cc2)c1 (stereo unspecified)	inactive
CC(C)CC(CCc1ccccc1)OS(N)(=O)=O (stereo unspecified)	inactive
O=C(O)c1ccc(-n2nc(-c3ccccc3)c3ccccc3c2=O)cc1	inactive
Cc1ccc(S(=O)(=O)N2[C@@H](c3ccccc3F)C(C(=O)O)=CC[C@H]2c2ccc(Cl)cc2)cc1	inactive
COc1ccc(CCNC(=O)C2CCCN2C(=O)Nc2ccccc2)cc1OC (stereo unspecified)	inactive
CC1CN(C(=S)Nc2cccc(F)c2)CC(C)O1 (stereo unspecified)	inactive
CC1=C(C(=O)NC2CC(C)(C)Cc3c2cnn3-c2ccc(C)cc2)OCCO1 (stereo unspecified)	inactive
COc1cccc(CNC(=O)c2cccnc2Sc2ccc(Cl)cc2)c1	inactive
Cn1c(CN2CCOCC2)nc2cc(NC(=O)c3ccc(Cl)cc3)ccc21	100 (active)
Cc1ccnc(N2C(=O)c3ccccc3C2Nc2ccc3c(c2)OCCO3)c1 (stereo unspecified)	inactive
